In PubChem BioAssay (Tox21):
Results filed as inconclusive are left out. Entries that show only a call come without a potency. Unmarked numbers belong to inactive results. Active and inactive are the calls of the source. Calls follow the shape of the dose curve; as a rule, active = well fitted activation curve with a large enough effect in the repeat runs; inconclusive = weak or mixed curves; inactive = flat fitted curve, though single readings scatter.

Experiment: A CellTox Green Cytotoxicity Assay to monitor cytotoxicity in HepG2 cells - 24 hour (AID 1224878); also: nearly all actives have a fitted effect of over 45% in size
Settings: CellTox Green fluorescence; series mostly up to 76.8 µM
Excerpt: National Center for Advancing Translational Sciences [NCATS]
NIH Chemical Genomics Center [NCGC]
U.S. Environmental Protection Agency [EPA]
National Institutes of Environmental Health Sciences [NIEHS]
National Toxicology Program [NTP]
Cell-based models are critical for drug discovery. Determining the natural cytotoxic effects resulting from test compounds is an essential research activity. A CellTox Green Cytotoxicity Assay to monitor cytotoxicity in real time of continues cell culture during 40 hours of the compound treatment was used to screen Tox21 10K library compounds in HepG2 cells. CellTox Green Cytotoxicity Assay is a nonlytic, homogeneous, biofluorescent method to measure cytotoxicity in cell culture after experimental manipulation. The assay system uses a proprietary asymmetric cyanine dye that is excluded from viable cells but preferentially stains the dead cell's DNA. […] Viable cells produce no appreciable increases in fluorescence. Therefore, the fluorescence signal produced by the binding interaction with dead cell DNA is proportional to cytotoxicity.
The mixture of HepG2 cell suspension and reagents were dispensed at 600cells/6 ul/well in 1536-well tissue culture treated black solid bottom plates using a Multidrop dispenser. After the assay plates were incubated at a 37 C/5% CO2 incubator for 5 hours, 23 nL of compounds dissolved in DMSO, positive and negative controls was transferred to the assay plate by a pintool work station. The plates were incubated at 37 C for 40 hours. The fluorescence intensity were measured at 0h, 8h, 16h, 24h, 32h and 40h time points using ViewLux plate reader during compound treatment.
Potency is read from the fitted curve at half-maximal effect.

Question: Which Potency does the source give for CCn1nc(C(=O)O)c(=O)c2cc3c(cc21)OCO3 here?
Answer: inactive

Question: For CCc1nccnc1CC, which cytotoxicity is on record?
Answer: 0.289% [at 15.8 µM]

Question: Which Potency does the source give for CCOc1ccc(C(=O)OCCN(CC)CC)cc1 here?
Answer: inactive

Question: Which Potency does the source give for O=C[C@H](O)[C@@H](O)[C@H](O)[C@H](O)CO here?
Answer: inactive

Question: For CN1C(=O)N(C)C(O)C1O (stereo not given), which Potency is on record?
Answer: inactive

Question: For CN(C)CCCSc1ccccc1NC(=O)/C=C/c1ccccc1, which Potency is on record?
Answer: 19 µM (active)

Question: With O=C(O)Cc1ccc(CCNS(=O)(=O)c2ccc(Cl)cc2)cc1 as the compound, how does the Potency read?
Answer: inactive

Question: With NCCCNCCSP(=O)(O)O as the compound, how does the cytotoxicity read?
Answer: -8.81% [at 6.97 µM]

Question: Which Potency does the source give for FC1(F)C(F)(F)C(F)(F)C2(F)C(F)(F)C(F)(F)C(F)(F)C(F)(F)C2(F)C1(F)F (stereo not given) here?
Answer: inactive

Question: For O=c1cc(-c2ccccc2)oc2ccccc12, which Potency is on record?
Answer: inactive

Question: With CCCCCCCCCCCCN(CCCCCCCCCCCC)CCCCCCCCCCCC as the compound, how does the Potency read?
Answer: inactive

Question: For O=Cc1cccc([N+](=O)[O-])c1, which Potency is on record?
Answer: inactive

Question: For CC(C)NC(=O)NC(C)C, which Potency is on record?
Answer: inactive

Question: Which Potency does the source give for CCN1CCC[C@H]1CNC(=O)c1cc(S(N)(=O)=O)ccc1OC here?
Answer: inactive

Question: Which Potency does the source give for CCCCC(CC)COC(=O)c1ccccc1O (stereo not given) here?
Answer: inactive

Question: Which Potency does the source give for COCCc1ccc(OCC(O)CNC(C)C)cc1 (stereo not given) here?
Answer: inactive

Question: With O=C(CCCN1CCN(c2ccccn2)CC1)c1ccc(F)cc1 as the compound, how does the Potency read?
Answer: inactive

Question: For C=CCS(=O)(=O)O, which Potency is on record?
Answer: inactive

Question: For CCN1CCC[C@H]1CNC(=O)c1c(O)c(Cl)cc(Cl)c1OC, which Potency is on record?
Answer: inactive

Question: With C1CN(CCOCCN2CCOCC2)CCO1 as the compound, how does the Potency read?
Answer: inactive

Question: With COc1ccccc1OCC(O)CN1CCN(CC(=O)Nc2c(C)cccc2C)CC1 (stereo not given) as the compound, how does the Potency read?
Answer: inactive

Question: Which Potency does the source give for CS(=O)(=O)O here?
Answer: inactive

Question: For CC(=O)CC(C)(C)C1CCCCC1, which Potency is on record?
Answer: inactive

Question: For C=CCOCC(CC)(CO)COCC=C, which Potency is on record?
Answer: inactive

Question: For Nc1ccc(S(=O)(=O)Nc2ccnn2-c2ccccc2)cc1, which cytotoxicity is on record?
Answer: -1.77% [at 15.8 µM]

Question: With CCCCCSCCCCC as the compound, how does the Potency read?
Answer: inactive

Question: Which Potency does the source give for CCN(CC)CCOCCOC(=O)C1(c2ccccc2)CCCC1 here?
Answer: inactive

Question: For CC1(C)CO[C@@H](CC(=O)O)CN1, which Potency is on record?
Answer: inactive

Question: With O=C(O)c1ccccc1OP(=O)(O)O as the compound, how does the Potency read?
Answer: inactive

Question: With CC(C)(CC(=O)O)C(=O)O as the compound, how does the Potency read?
Answer: inactive

Question: Which Potency does the source give for OC1CCCCC1c1ccccc1 (stereo not given) here?
Answer: inactive

Question: Which Potency does the source give for CC(C[N+](C)(C)C)OC(N)=O (stereo not given) here?
Answer: inactive

Question: Which Potency does the source give for CC/C=C\CC/C=C/C(OCC)OCC here?
Answer: inactive

Question: For CC(C)(O)C(=O)c1ccccc1, which Potency is on record?
Answer: inactive

Question: For CCOC(=O)CCC(C)=O, which Potency is on record?
Answer: inactive

Question: With COc1ccc(CCN(C)CCCC(C#N)(c2cc(OC)c(OC)c(OC)c2)C(C)C)cc1OC (stereo not given) as the compound, how does the Potency read?
Answer: inactive

Question: For C=C1CC[C@H]2C[C@@H]1C2(C)C, which Potency is on record?
Answer: inactive

Question: Which Potency does the source give for Nc1c2c(nc3ccccc13)CCCC2O (stereo not given) here?
Answer: inactive

Question: With Cc1ccc(C#N)cc1 as the compound, how does the Potency read?
Answer: inactive

Question: Which Potency does the source give for OCCCC1CCCCC1 here?
Answer: inactive
